Results: PubChem BioAssay (NCATS)
Records with an inconclusive call do not appear. Unmarked numbers belong to inactive results. The source made the active and inactive calls. Calls come from the whole dose curve; as a rule, active = well fitted inhibition curve with a large enough effect; inconclusive = small, poorly fitted or top-dose-only effect; inactive = no such curve, though single readings can be large or run the other way.

assay: qHTS assay for measurement of the activity of small molecule inhibitors on Zika virus induced Caspase-3 activity in human iPSC derived neural progenitor cells (hNPCs) (AID 1224857); details: hNPCs ZIKV-induced caspase-3/7, Caspase-Glo luminescence, 6 h; series mostly up to 45.7 µM; activity change, negative = inhibition: at the top concentration; note: nearly all actives have a fitted effect of over 65% in size; for activity change, negative = inhibition: % of control where 0% means no effect
Excerpt: National Center for Advancing Translational Sciences [NCATS]
Johns Hopkins University School of Medicine
Increase in the Caspase-3 activity indicates an activation of apoptosis cell death pathway caused by Zika virus infection in certain types of neuronal cells including human neural progenitor cells (hNPCs), astrocytes, and astrocytoma cell line (SNB-19). This cell-based caspase-3 activity assay measures the increased caspase-3 activity in the human iPSC derived neural progenitor cells (hNPCs) after a 6-hour Zika virus infection with a luminescence readout. A decrease in the luminescence signal in this assay by small molecule treatment indicates an inhibitory effect of that small molecule on the Zika virus induced caspase-3 activity that may correlate with its effect on reduction of Zika virus caused cell death.
The medium for hNPCs consists of DMEM/F12, N2 supplement (ThermoFisher, Cat.# 17502048), NEAA (ThermoFisher, Cat. # 11140050), 2 ug/ml heparin, 2 uM cyclopamine, and B27 (ThermoFisher, Cat. # 17504044). A Caspase-Glo 3/7 assay kit (catalog number G8092; Promega, Madison, WI) was used to detect caspase-3 activity induced by Zika virus infection in human cells. The reagent mixture was reconstituted as described in the protocol from the manufacturer. Polystyrene tissue culture treated and PDL coated white plates were obtained from Greiner Bio-One (Monroe, NC). Cells were seeded in 384- or 1536-well assay plates and cultured at 37 C with 5% CO2 for 16 to 20 hours. The typical cell seeding density in the 1536-well plate assay is 350 cells/well in 3 ul medium for hNPCs in tissue culture treated plates. Compounds were added to cells and incubated for one hour before addition of ZIKV solution to cells (2 FFU/cell). After incubation at 37 C with 5% CO2 for 6 hours, the reagent mixture of Caspase-Glo 3/7 assay kit was added to each well, followed by incubation at room temperature for 30 minutes. The luminescence intensity of the assay plates was measured using a ViewLux plate reader (PerkinElmer). Data were normalized by using the cell-containing wells without ZIKV as a negative control (0% induction of caspase 3/7 activity) and wells containing ZIKV infected cells (Caspase-3 activity induced) as a positive control (100% induction of caspase 3 activity). The percentage inhibitions of the increased Caspase-3 activity by small molecule inhibitors were then calculated.
Potency is the fitted concentration of half-maximal effect.

Compound | activity change, negative = inhibition | Potency
O=C(c1ccc(F)c(F)c1Nc1ccc(I)cc1F)N1CC(O)([C@H]2CCCCN2)C1 | 18% | –
CC[C@H]1OC(=O)[C@H](C)[C@@H](O[C@H]2C[C@@](C)(OC)[C@@H](O)[C@H](C)O2)[C@H](C)[C@@H](O[C@@H]2O[C@H](C)C[C@H](N(C)C)[C@H]2O)[C@](C)(O)C[C@H](C)C(=NOCOCCOC)[C@H](C)[C@@H](O)[C@]1(C)O | -8.76% | –
Cc1cc(CS(=O)(=O)c2ccccc2)cc(OCc2ccc(CN3CCC[C@H]3CO)cc2)c1 | -3.33% | –
CN(C)c1nc(Cc2ccc(NC(=O)c3ccc(C(F)(F)F)cc3)cc2)nc(N(C)C)c1CC(=O)O | -3.04% | –
CC(C)(OCc1nn(Cc2ccccc2)c2ccccc12)C(=O)O | 16.5% | –
Cc1ccccc1-n1c(Cn2nc(-c3cccc(O)c3)c3c(N)ncnc32)nc2cccc(C)c2c1=O | 31% | –
COc1c(C)c2c(c(O)c1CC=C(C)CCC(=O)OCCN1CCOCC1)C(=O)OC2 | -3.89% | –
NS(=O)(=O)c1ccc(Nc2nc(OCC3CCCCC3)c3[nH]cnc3n2)cc1 | 15.7% | –
CCN(CCO)CCCOc1ccc2c(Nc3cc(CC(=O)Nc4cccc(F)c4)[nH]n3)ncnc2c1 | 11.6% | –
OC[C@H]1O[C@@H](OCCc2ccc(O)cc2)[C@H](O)[C@@H](O)[C@H]1O | 38.8% | –
CC1CCN(c2cc(N3CCN(C)CC3)ccc2NC(=O)c2cc(C#N)c[nH]2)CC1 | 3.57% | –
O=C1CCCC(=O)C1C(=O)c1ccc(C(F)(F)F)cc1[N+](=O)[O-] | -0.0412% | –
CC(NCCc1ccc(O)cc1)C(O)c1ccc(O)cc1 (stereo not given) | 9.6% | –
O=c1cc(-c2ccc(O)c(O)c2)oc2cc(O)cc(O)c12 | -21.4% | –
C=C1[C@H](n2cnc3c(=O)[nH]c(N)nc32)C[C@H](O)[C@H]1CO | 23% | –
COc1nccc(-c2c(-c3ccc(F)cc3)ncn2C2CCNCC2)n1 | 45.5% | –
CC=C(C(=CC)c1ccc(O)cc1)c1ccc(O)cc1 | -2.07% | –
O=C(c1ccc(C(=O)N2CCC(N3CCCC3)CC2)c(Nc2ccccc2)c1)N1CCC(N2CCCC2)CC1 | 21.8% | –
COc1cc(CNC(=O)CCCCC=CC(C)C)ccc1O | 5.5% | –
O=C(O)C1=CC(O)C(O)[C@H](O)C1 (stereo not given in full) | 21.2% | –

Compound | activity change, negative = inhibition | Potency
CO[C@H]1O[C@@H]2O[C@@]3(C)CC[C@@H]4[C@@H](C)CC[C@@H]([C@H]1C)[C@@]24OO3 | -16% | –
COc1ccc(-c2ccc3ncc4c(c3c2)n(-c2ccc(N3CCNCC3)c(C(F)(F)F)c2)c(=O)n4C)cn1 | -15.2% | –
CC(C)(CO)[C@@H](O)C(=O)NCCC(=O)O | 18.3% | –
CN[C@H]1[C@@H](O[C@@H]2[C@H](O[C@@H]3[C@@H](O)[C@@H](O)[C@@H](N=C(N)N)[C@@H](O)[C@@H]3N=C(N)N)O[C@H](C)[C@@]2(O)C=O)O[C@@H](CO)[C@@H](O)[C@H]1O | 33.7% [at 15.2 µM] | –
Cc1cc(-c2ncc(CC(=O)Nc3ccc(-c4cnccn4)cn3)cc2C)ccn1 | 20.5% | –
NC(=O)c1ccc(N(C(N)=O)c2c(F)cccc2F)nc1-c1ccc(F)cc1F | 54.1% | –
CCc1cccc(CC)c1NC(=O)N1Cc2[nH]nc(NC(=O)c3ccc(N4CCN(C)CC4)cc3)c2C1 | 29.8% | –
Cc1cc2c(cc1C1(c3ccc(C(=O)O)cn3)CC1)C(C)(C)CCC2(C)C | -6.8% | –
CCC(C)SSc1ncc[nH]1 (stereo not given) | – | 26.4 µM (active)
CCC(=C(CC)c1ccc(O)cc1)c1ccc(O)cc1 | 35% | –
O=C1Nc2ccc(I)cc2C1=Cc1cc(Br)c(O)c(Br)c1 | 111% | –
Cc1csc(-c2nnc(Nc3ccc(Oc4ncccc4-c4ccnc(N)n4)cc3)c3ccccc23)c1 | 43.7% | –
CCNC(=O)[C@H]1O[C@@H](n2cnc3c(N)nc(NCCc4ccc(CCC(=O)O)cc4)nc32)[C@H](O)[C@H]1O | -1.01% | –
Nc1ncnc2c1ncn2[C@@H]1O[C@H](CO)[C@@H](O)[C@@H]1O | -14.4% | –
O=c1[nH]c(=O)n([C@H]2C[C@@H](O)[C@@H](CO)O2)cc1C(F)(F)F | -2.07% | –
CCC(=C(c1ccc(O)cc1)c1ccc(OCCNC)cc1)c1ccccc1 | 179% | –
C=C[C@@H]1CN2CCC1C[C@@H]2C(O)c1ccnc2ccc(OC)cc12 (stereo not given in full) | 8.91% | –
Cc1cc(NC(=O)Nc2ccc(N(C)C)cc2)c2cc(F)cc(F)c2n1 | -3.86% | –
Cc1cccc(-c2[nH]c(C(C)(C)C)nc2-c2ccc3c(c2)OCO3)n1 | 5.53% | –
Cc1ccc2c(c1)c1c(n2CCc2ccc(C)nc2)CCN(C)C1 | 3.37% | –
